Compounds without any hit were thinned out: in the full panel of roughly 83,000, 20% have a hit.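 Percent growth is the endpoint: 0 to 100 indicates growth inhibition (40 means 60% inhibition), 0 means no net growth, and negative values indicate cell death.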 Values without a mark were called inactive. The source made the active and inactive calls. Rule for the calls: active = growth percent below 10; inactive = the rest.
How the values were obtained:
Assay in all cases: NCI-60 one-dose screen, 48 h (100 = growth as untreated, 0 = no growth, -100 = all killed)
Conditions in all cases: 10 µM
[1] = tested on: HT29 colon
[2] = tested on: SNB-75 CNS
[3] = tested on: SNB-19 CNS
[4] = tested on: U251 CNS
[5] = tested on: PC-3 prostate
[6] = tested on: SK-MEL-5 melanoma
[7] = tested on: UACC-62 melanoma
[8] = tested on: LOX IMVI melanoma
[9] = tested on: SK-MEL-28 melanoma
[10] = tested on: SK-MEL-2 melanoma

SMILES	growth [1]	growth [2]	growth [3]	growth [4]	growth [5]	growth [6]	growth [7]	growth [8]	growth [9]	growth [10]
CCOC(=O)N1C/C(=C/c2ccc(F)cc2)C(=O)/C(=C/c2ccc(F)cc2)C1	-58.8% (active)	56.8%	39.6%	-65.6% (active)	-25.3% (active)	-59.7% (active)	-56.8% (active)	-84.5% (active)	-37.4% (active)	21.7%
O=C(NN1C(=O)CSC1c1ccc(Cl)cc1)c1cccnc1 (stereo not drawn)	109%	110%	113%	99.5%	93.6%	102%	125%	102%	–	109%
C/C(=N\Nc1nc2ccccc2s1)c1ccncn1	25.1%	61.8%	51.1%	33.6%	27.3%	31.4%	41.7%	31.5%	–	63%
Cc1cccc(C)c1NC(=O)c1sc2nc3c(cc2c1N)C(=O)CCC3	85.6%	82.6%	66.5%	85.6%	70.2%	57.7%	67.4%	91.3%	81.3%	69.7%
c1ccc([C@H]2CN3CCSC3=N2)cc1	101%	-20.8% (active)	110%	107%	98.9%	103%	99%	102%	–	105%
CN(C)C(=S)N/N=C\C=N/NC(=S)N(C)C	13.5%	64%	90.3%	42.8%	-18.4% (active)	64.8%	73.2%	43.9%	–	85%
CCOC(=O)c1ccc(NC(=O)Nc2ncc(Cl)cc2Cl)cc1	95.3%	119%	106%	99.2%	77%	104%	87%	110%	106%	102%
COc1ccccc1CNCCN1C(=O)c2ccc3c4c(ccc(c24)C1=O)C(=O)N(CCNCc1ccccc1OC)C3=O	-36.1% (active)	-96.1% (active)	-91.4% (active)	-81.4% (active)	-75.4% (active)	-100% (active)	-93.3% (active)	-82.3% (active)	–	-74.6% (active)
Cc1nc2ccc(CN(C)c3ccc(C(=O)N[C@@H](CCC(=O)O)C(=O)O)s3)cc2c(=O)[nH]1	55.1%	43.4%	42.8%	56.3%	56.5%	28.7%	40.1%	26.8%	–	105%
Cc1nc2oc3ccccc3c(=O)c2cc1C(=O)NCc1ccccc1	94.1%	80.9%	84.9%	64.7%	90.9%	81%	31.1%	55.9%	78.5%	9.34% (active)
C=C(Cl)[C@@](Cl)(CBr)CC[C@@H](Br)C(C)(C)Cl	-88.2% (active)	-96.8% (active)	-74.9% (active)	-97.9% (active)	-92.7% (active)	87.9%	-25.9% (active)	94.5%	–	-30.8% (active)
COc1cc(C(=C2O[C@@H]([C@H]3COC(C)(C)O3)[C@H]3OC(C)(C)O[C@@H]23)c2cc(OC)c(OC)c(OC)c2)cc(OC)c1OC	114%	99.8%	109%	107%	90%	105%	100%	99.1%	–	158%
CN1CC[C@@H](c2c(O)cc(O)c3c(=O)cc(-c4ccccc4Cl)oc23)[C@@H](O)C1	-7.65% (active)	-71.9% (active)	13.6%	8.62% (active)	-48.9% (active)	-38.5% (active)	-48.8% (active)	5.25% (active)	–	-40.7% (active)
CCC(=O)N1C/C(=C/c2ccc(Br)cc2)C(=O)/C(=C/c2ccc(Br)cc2)C1	-58.9% (active)	1.74% (active)	-32.7% (active)	-81.4% (active)	-42.8% (active)	-53.8% (active)	-80.3% (active)	-87.7% (active)	-72.4% (active)	-33.8% (active)
O=C(CC(c1ccccc1)N1CCOCC1)c1ccccc1 (stereo not drawn)	90.1%	85.8%	85%	80.8%	72.1%	97.2%	93.6%	89%	–	94.7%
N#Cc1c(C#N)c(SSc2c(C#N)c(C#N)c(N)n2-c2ccccc2)n(-c2ccccc2)c1N	101%	71.7%	103%	114%	49%	96.7%	94.8%	96.4%	–	98.5%
c1ccc2c(-c3nc(N4CCOCC4)c4c5c(sc4n3)CCCCCC5)cccc2c1	101%	85.2%	104%	91%	95%	94%	96.6%	105%	105%	104%
c1ccc(CP(Cc2ccccc2)c2ccccc2)cc1	88.2%	101%	105%	93.6%	86.2%	99%	99.3%	86.8%	110%	97%
COc1cc(C(=O)/C=C/c2cc(-c3cc(OC)c(OC)c(OC)c3)n[nH]2)cc(OC)c1OC	-47.5% (active)	54.9%	55.4%	-57.9% (active)	12.9%	21.3%	51%	-62.7% (active)	-59.5% (active)	4.38% (active)
COc1ccc(N=C2C(=Nc3ccc(OC)cc3)N(c3ccc(N(C)C)cc3)C(=S)N2c2ccc(OC)cc2)cc1	84%	8.69% (active)	75.1%	49.3%	52.5%	84.8%	98.2%	86.3%	–	90.7%
CC(C)=CCc1ccc(O)c(=O)cc1C(C)C	28.5%	12.7%	41%	15.5%	43.7%	-17.2% (active)	14.3%	22%	34.5%	17.2%
Cn1c(C(N)=O)cc2c1-c1nc(Nc3ccccc3)ncc1CCC2	70%	35.6%	58.4%	26.9%	59.5%	72.1%	37.1%	40.5%	68.7%	46%
CCCCCCN1C(=O)C2=C(c3ccc(Cl)cc3)Nc3c(c(C)nn3-c3ccccc3)C2c2ccccc21 (stereo not drawn)	98.1%	83.6%	89.4%	87.8%	76.7%	92.7%	94.8%	94.6%	96.4%	91.1%
CCC1(C(C)C)NC(=O)NC1=O (stereo not drawn)	106%	100%	101%	98.2%	98.5%	104%	94.6%	99.7%	–	83.8%
CC(C)C[C@H](NC(=O)[C@H](Cc1cccc2ccccc12)NS(=O)(=O)c1cccc2cccnc12)B(O)O	-56.6% (active)	-51.9% (active)	8.26% (active)	-52.9% (active)	-23.2% (active)	-85.8% (active)	-50.9% (active)	-78.7% (active)	–	-41.2% (active)
Cc1cc(O)c(C(C)(C)C)cc1Sc1cc(C(C)(C)C)c(O)cc1C	97.1%	54.2%	81%	60%	22.5%	33.7%	16.3%	63.9%	–	72.6%
COc1cccc(Cn2c(-c3nonc3N)nc3ccccc32)c1	-5.42% (active)	-16.7% (active)	53.3%	18.4%	11%	16.8%	33.9%	40.9%	43.7%	-12.2% (active)
O=C1OCC2=C1C(c1cccc(Cl)c1)c1cc3c(cc1N2CCO)CCC3 (stereo not drawn)	-9.18% (active)	40.5%	29.8%	3.51% (active)	–	-8.14% (active)	26.6%	12.6%	59.2%	–

— PubChem BioAssay (NCI)
